# Source: PubChem (several laboratories)
# Plk1 PBD FP – Plk1 (human) PBD binding inhibition | P53350 | 97,000 tested, 0.13% active | inhibition, %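 (tested at about 20 µM)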 | Plk1 PBD phosphopeptide binding, fluorescence polarization | AID 693; in the data active means inhibition above about 34%, passing the limit was not always enough
# PLK1 kinase inh – inhibitors of human PLK1 kinase | inhibition, % at 10 µM | P53350 | 97,000 tested, 0.53% active | recombinant PLK1 kinase, TR-FRET peptide phosphorylation | AID 619;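 active means inhibition of 50% or more in the single-concentration screen; inactive means inhibition below 50%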;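 further: 0% = DMSO max control and 100% = H-89 dihydrochloride min control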
# Pyk2 oligo antag – Pyk2 (human) oligomerization antagonism | Q14289 | Q293 cells, Pyk2 FERM NanoBiT luminescence; active compounds read low | z-score (the deposit names both 25 µM and 10 µM) | 99,000 tested, 0.83% active | AID 1347419;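 active means Z-score of -3 or lower, scaled per plate to the spread of control and sample wells; inactive means z-score above -3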;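 further: negative z-score means lost luminescence so less FERM oligomerization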
# Target sequence (Q14289 whole entry, looked up): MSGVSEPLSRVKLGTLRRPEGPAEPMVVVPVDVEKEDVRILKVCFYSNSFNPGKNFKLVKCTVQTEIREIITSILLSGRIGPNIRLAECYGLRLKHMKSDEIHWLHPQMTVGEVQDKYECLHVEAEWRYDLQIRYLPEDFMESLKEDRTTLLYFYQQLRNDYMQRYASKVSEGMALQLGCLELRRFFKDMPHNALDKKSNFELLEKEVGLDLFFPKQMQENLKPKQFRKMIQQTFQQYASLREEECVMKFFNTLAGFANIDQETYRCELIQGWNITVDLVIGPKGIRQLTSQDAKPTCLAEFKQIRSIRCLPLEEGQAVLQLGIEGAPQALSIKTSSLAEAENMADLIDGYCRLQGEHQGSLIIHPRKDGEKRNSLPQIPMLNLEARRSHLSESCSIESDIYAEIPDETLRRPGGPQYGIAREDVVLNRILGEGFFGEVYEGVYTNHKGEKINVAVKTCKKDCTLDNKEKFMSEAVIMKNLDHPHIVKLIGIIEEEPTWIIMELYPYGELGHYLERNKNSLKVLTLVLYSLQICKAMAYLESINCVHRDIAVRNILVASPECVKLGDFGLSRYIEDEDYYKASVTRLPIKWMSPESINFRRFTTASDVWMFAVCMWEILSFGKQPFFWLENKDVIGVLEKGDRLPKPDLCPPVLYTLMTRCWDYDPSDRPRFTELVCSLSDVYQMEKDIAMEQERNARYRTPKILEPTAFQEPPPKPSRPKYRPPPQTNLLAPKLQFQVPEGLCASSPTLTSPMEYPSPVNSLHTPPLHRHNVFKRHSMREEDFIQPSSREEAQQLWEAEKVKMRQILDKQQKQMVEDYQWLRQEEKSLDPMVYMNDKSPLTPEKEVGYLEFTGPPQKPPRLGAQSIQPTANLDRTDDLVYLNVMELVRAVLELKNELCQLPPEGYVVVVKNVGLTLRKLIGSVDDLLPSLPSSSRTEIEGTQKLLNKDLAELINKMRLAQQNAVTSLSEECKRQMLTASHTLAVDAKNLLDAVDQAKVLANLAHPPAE
# SDO1 yeast rescue – sdo1-depleted yeast growth rescue; S. cerevisiae sdo1-depleted JHY4D growth rescue, OD600 30 h; active compounds read high; pdr5 snq2 efflux-pump mutant strain; AID 817; 140,000 tested, 0.21% active; z-score at 10 µM;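 active means z-score above 3 at both the 24 hr and the 30 hr optical density reads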;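 further: z-score against mean and SD of all compound wells on the same plate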
# Cav3 T inh – human Cav3.2 channel inhibition, primary screen | O95180 | Cav3.2-expressing cells, Fluo-4 calcium fluorescence FDSS; active compounds read low | B-score at 10 µM | 100,000 tested, 4% active | AID 449739;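 active means single-dose well whose peak fluorescence ratio is a statistical outlier from its plate by either plate-standardised score or position-corrected B-score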
# DAT uptake mod – modulates human dopamine transporter uptake under cocaine; LLC-PK1 hDAT cells, [14C]-dopamine uptake with cocaine IC80; actives deviate in either direction; B-score at 10 µM; AID 449768; 110,000 tested, 1.3% active;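 active means Z score or B-score, a plate-position-corrected score, falls beyond the plate's 99.7% confidence bounds, in either direction; inactive means both scores lie inside the 99.7% bounds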;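 further: scored against the spread of the other compound wells on the same plate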
# An asterisk follows results filed as active; . = no result given. Compounds with a hit are over-represented: about 4.7% of the library has one in this group of screens.
SMILES,Plk1 PBD FP,PLK1 kinase inh,Pyk2 oligo antag,SDO1 yeast rescue,Cav3 T inh,DAT uptake mod
Cc1cccc(C)c1NC(=O)C(C)c1ccc(-c2ccccc2)c(F)c1 (stereo not given),-4,-8,-1.1,-1.4,-4.3*,0.31
CCOC(=O)CSc1ncc(OC)c(Sc2ccc(Cl)cc2)n1,-22,-12,0.55,-0.44,-11*,-0.45
CCOc1ccc(-c2nnc(NC(=O)c3ccc(OCC(C)C)c(OC)c3)o2)cc1,3,6,-0.14,-0.85,-4.2*,-0.68
CC(=O)NO,.,.,.,.,.,0.21
O=C(NCc1cc(C(F)(F)F)cc(C(F)(F)F)c1)C12CN(Cc3ccccc3)CC1C(c1cccc([N+](=O)[O-])c1)=NO2 (stereo not given),-30,-8,.,-0.15,-2.1,-0.3
CCN(CC)S(=O)(=O)c1ccc(C(=O)NCc2nnc(SCC(=O)OC)n2C)cc1,13,-3,-0.34,-0.25,-3.8*,-0.2
CSc1nnnn1-c1ccc(C)c(Cl)c1,.,.,.,-0.12,.,.
Cc1nnc(SCc2ccc(C(=O)O)cc2)s1,-11,-4,0.43,0.15,1.5,0.14
COc1ccc(C2CC2/C(=N/OC(=O)c2cccs2)c2ccccc2)cc1 (stereo not given),-19,0,-0.83,-1.9,-6*,-0.36
CCCC[C@@H]1CCCO[C@@](C(=O)NCc2ccccn2)(C(F)(F)F)C1,.,.,.,.,-1.2,3.1*
Cc1cc([N+](=O)[O-])nn1CC(=O)N1c2ccccc2CC1C (stereo not given),.,.,.,-0.39,.,.
O=C(NN=C1c2ccccc2-c2ccccc21)c1ccccc1,.,-13,.,.,.,.
COc1ccc(S(=O)(=O)n2nc(OC(C)=O)cc2N(C(C)=O)C(C)=O)cc1,.,.,.,.,0.43,0.12
CCOC(=O)c1c(-c2cccs2)csc1NC(=O)CSc1ncn[nH]1,2,-11,-1.4,-0.52,-4.7*,-0.79
COc1ccc(C(=O)N/N=C/c2ccc3cccc(OCc4ccccc4)c3n2)cc1,-6,-14,-4*,-0.81,-2.2,1.6
COc1cccc(Nc2nnc(SCc3cc([N+](=O)[O-])cc4c3OCOC4)s2)c1,6,-13,-3.3*,-0.05,.,-3.4*
COC(=O)c1ccc(NC(C)C(=O)OC)c([N+](=O)[O-])c1 (stereo not given),.,.,.,1.5,.,.
Cc1nn(-c2ccccc2)c(=S)n1-c1ccccc1,18,0,0.58,0.74,-0.99,1.6
O=C(CNC(=O)c1ccc(Br)cc1)NCC(=O)OCC(=O)c1ccc([N+](=O)[O-])cc1,.,.,.,1.2,.,.
COc1ccc(CCC(=O)N2CCCSC2=Nc2ccc(C(C)=O)cc2)cc1,.,.,.,0.02,.,.
CC1(C)CC1C(=O)Nc1ccc([N+](=O)[O-])cc1Br (stereo not given),.,.,0.86,1.1,.,.
CCCCOc1ccc(CNC(=O)NS(=O)(=O)c2ccc(OCC)cc2)cc1,-1,-8,0.43,-1.3,-7.4*,-9.1*
COCc1nc(-c2cc(Br)ccc2OC)no1,3,-11,0.82,1.7,-0.19,2.9*
COCCNC(=O)c1cn(C)c2ccc(S(=O)(=O)N(C)C3CCCCC3)cc2c1=O,-10,62*,.,0.24,2.8,0.63
COC(=O)C[C@H]1c2cc(C(F)(F)F)ccc2S(=O)(=O)N1Cc1ccccc1OC,.,.,.,.,-0.97,0.34
SMILES,Plk1 PBD FP,PLK1 kinase inh,Pyk2 oligo antag,SDO1 yeast rescue,Cav3 T inh,DAT uptake mod
O=C(/C=C/c1cnc2ccccc2n1)NC12CC3CC(CC(C3)C1)C2,.,.,.,-0.1,.,.
COc1ccc(CNC(=O)NS(=O)(=O)c2ccc(C)cc2)cc1,.,.,.,.,0.05,-0.83
O=C(CSc1nc2ccccc2[nH]1)Nc1cc(C(F)(F)F)ccc1N1CCOCC1,-7,-14,-2.5,0.62,-6.9*,0.063
O=C(Nc1ccc(Cl)c(Cl)c1)c1cccc(S(=O)(=O)NCc2cccnc2)c1,.,.,.,-0.34,.,.
COc1ccc(CNC(=O)C(c2ccc(C)o2)N(Cc2cccs2)C(=O)Cc2cccs2)cc1 (stereo not given),-7,-8,0.76,-1.5,-7.6*,1.1
COCCNC(=O)c1c(N)n(-c2ccccc2)c2nc3ccccc3nc12,-8,-25,-0.15,-0.43,-0.31,-0.26
Cc1ccc(-n2c3c(c(=O)[nH]c2=O)C(NS(=O)(=O)c2ccc(Cl)cc2)(C(F)(F)F)C(=O)N3)cc1 (stereo not given),.,.,1.1,0.91,.,.
CC1=Nc2nc(N3CCCCC3)c(C#N)c3c4c(nc(c23)N1)N(c1ccc(C(C)C)cc1)C(=O)C4,.,.,.,0.84,.,.
O=C(CCS(=O)(=O)Cc1ccccc1)NCC1CCCO1 (stereo not given),-14,4,0.38,-0.16,0.036,2.1*
O=C(NC1CCCC1)C(c1ccsc1)N(Cc1ccco1)C(=O)Cc1cccs1 (stereo not given),-26,1,-0.25,-1,-6.9*,-0.29
Cc1nc2c(C(=O)O)cnn2c(C)c1Cc1ccccc1F,.,.,-0.05,2,0.79,0.21
Cc1ccccc1OCC1CN(CN2CCOCC2)C(=O)O1 (stereo not given),-8,-18,1.4,0.5,-0.16,-0.046
CC(=O)Nc1cccc(-c2csc(Nc3ccccn3)n2)c1,15,-9,-1.3,-0.92,-1.9,2.5*
Cn1cccc1CC(=O)N/N=C/C=C/c1ccco1,.,.,.,0.87,.,.
CC1Cc2ccccc2N1C(=O)c1nn(C)cc1Br (stereo not given),.,.,.,-0.12,.,.
CCN(CC)c1ccc(/C=C(/C#N)c2nc3ccccc3[nH]2)c(OC(C)C)c1,-198,-75,-3.4*,-0.58,-3.5*,2
O=C(OCC#CCSc1nnc(-c2ccncc2)o1)c1cccs1,-11,54*,1.9,-0.45,-4.3*,-0.48
Cc1nc(-c2ccccc2)sc1-c1nc(-c2cccnc2)ncc1S(=O)(=O)c1ccccc1,-21,-31,-2.4,-1.2,-5*,0.99
Cc1ccc2cc(C=O)c(N(C)C)nc2c1,.,.,.,1.2,.,.
N#Cc1cc2c(nc1SCC1COc3ccccc3O1)CCC2 (stereo not given),-33,-15,-1.5,-1.5,-6.2*,-0.55
Cc1cc2cc(C=O)c(Cl)nc2cc1C,19,-13,0.85,-0.58,-5.9*,-1.2
COc1ccc(C(=O)N2CCC(n3c(C)nc4cc(F)ccc43)CC2)cc1OC,4,1,-0.55,1.2,1.5,2.8*
Cc1ccc(OCC(=O)Nc2oc(-c3ccccc3)c(-c3ccccc3)c2C#N)cc1,35,-12,-1.3,.,-7.5*,-0.45
CCn1c(CNc2ccccc2Cl)nnc1SCC(=O)OC1CCCCC1,-3,0,1.2,-1.1,-4.5*,2.5
CC(=O)N1CCC(N(CCN2CCOCC2)C(=S)Nc2ccccc2C)CC1,.,.,.,2.3,.,.
O=c1c(O)c(-c2cccs2)oc2ccc(Cl)cc12,-210,-21,-1.3,-0.29,-4.8*,0.28
Cc1[nH]nc(-c2ccc(O)cc2O)c1-c1ccc(Cl)cc1,13,-7,-1.1,-2.1,-4.8*,0.55
